Legend:
Conditions in all cases: concentration: 1 μM,replicates: in singlicate; n = 1
[1] = tested on: MAPKAPK5
[2] = tested on: MARK1
[3] = tested on: MARK2
[4] = tested on: MARK3
[5] = tested on: MARK4
[6] = tested on: MAST1
[7] = tested on: T1, MEK1
T1 construct: gene MAP2K1

[8] = tested on: T2, MEK2
T2 construct: gene MAP2K2

[9] = tested on: T3, MEK3
T3 construct: gene MAP2K3

[10] = tested on: T4, MEK4
T4 construct: gene MAP2K4

[11] = tested on: T5, MEK5
T5 construct: gene MAP2K5

[12] = tested on: T6, MEK6
T6 construct: gene MAP2K6

[13] = tested on: MELK
[14] = tested on: MERTK
[15] = tested on: MET
[16] = tested on: T7, MINK
T7 construct: gene MINK1

[17] = tested on: MKK7
[18] = tested on: MKNK1
[19] = tested on: MKNK2
[20] = tested on: T8, MLCK
T8 construct: gene MYLK3
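Also: KINOMEscan kinase panel screen.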

| SMILES | %Inh [1] [%] | %Inh [2] [%] | %Inh [3] [%] | %Inh [4] [%] | %Inh [5] [%] | %Inh [6] [%] | %Inh [7] [%] | %Inh [8] [%] | %Inh [9] [%] | %Inh [10] [%] | %Inh [11] [%] | %Inh [12] [%] | %Inh [13] [%] | %Inh [14] [%] | %Inh [15] [%] | %Inh [16] [%] | %Inh [17] [%] | %Inh [18] [%] | %Inh [19] [%] | %Inh [20] [%] |
| --- | --- | --- | --- | --- | --- | --- | --- | --- | --- | --- | --- | --- | --- | --- | --- | --- | --- | --- | --- | --- |
| Cc1cccc2c(-c3ccncc3)c(-c3ccc(F)cc3)nn12.Cl [GW461487] | 0 | 0 | 0 | 0 | 0 | 0 | 39 | 0 | 0 | 52 | 6 | 0 | 0 | 5 | 0 | 30 | 0 | 1 | 0 | 0 |
| COc1ccc(Nc2nccc(N3CCC(NC(=O)c4cccc(C#N)c4)C3)n2)cc1 (centres unmarked) [GSK1379730] | 0 | 1 | 0 | 0 | 9 | 0 | 0 | 0 | 0 | 8 | 8 | 0 | 0 | 24 | 9 | 0 | 17 | 0 | 5 | 3 |
| COc1cc(Nc2nccc(N3CCC(NC(=O)c4cccc(C#N)c4)C3)n2)cc(OC)c1OC (centres unmarked) [GSK1379751] | 0 | 100 | 0 | 0 | 100 | 0 | 0 | 0 | 0 | 19 | 85 | 0 | 0 | 9 | 6 | 0 | 16 | 0 | 67 | 0 |
| c1ccc(Oc2ccc(Nc3ccnc4ccc(-c5ccccn5)cc34)cc2)cc1 [GW407034] | 0 | 0 | 0 | 0 | 0 | 2 | 85 | 66 | 0 | 16 | 99.9 | 0 | 0 | 9 | 16 | 0 | 0 | 0 | 17 | 13 |
| O=C(Nc1ccc(Oc2ccc3nc(NC(=O)C4CC4)cn3n2)c(F)c1)c1cccn(-c2ccccc2)c1=O | 0 | 0 | 0 | 29 | 0 | 10 | 0 | 25 | 0 | 0 | 97 | 0 | 18 | 96 | – | 0 | 0 | 20 | 92.5 | 0 |
| CC(=O)Nc1ccc(-c2cc3ncnc(SCC(=O)O)c3s2)cc1 | 0 | 0 | 17 | 0 | 2 | 0 | 0 | 0 | 6 | 18 | 17 | 20 | 0 | 0 | 0 | 25 | 0 | 0 | 0 | 40 |
| C[C@@H]1CNc2c(sc3ccc4nc(-c5ccc(O)cc5)ccc4c23)C(=O)N1 | 99.9 | 26 | 7 | 17 | 17 | 48 | 1 | 23 | 51 | 0 | 67 | 13 | 0 | 62 | 92.7 | 61 | 0 | 27 | 34 | 52 |
| Cc1ccc(C(=O)Nc2ccc(Oc3ccc4nc(NC(=O)C5CC5)cn4c3)c(F)c2)c(=O)n1-c1ccccc1 | 0 | 0 | 0 | 32 | 15 | 31 | 0 | 29 | 0 | 0 | 98.9 | 0 | 37 | 99.2 | – | 0 | 0 | 88 | 94.2 | 0 |
| Cl.c1ccc(Oc2ccc(Nc3ccnc4cc(-c5ccc(CN6CCNCC6)o5)ccc34)cc2)nc1 [GW567142] | 0 | 0 | 0 | 39 | 0 | 0 | 87 | 90.9 | 0 | 19 | 99.9 | 16 | 0 | 0 | 0 | 27 | 11 | 0 | 42 | 4 |
| COc1cc2nccc(Nc3ccc(Oc4ccccc4)cc3)c2cc1OC.Cl [GI261656] | 0 | 0 | 0 | 0 | 0 | 3 | 96.9 | 92.5 | 0 | 11 | 99.9 | 0 | 3 | 12 | 0 | 0 | 0 | 0 | 27 | 0 |
| CC(=O)c1c(-c2ccncc2)[nH]c(-c2ccncc2)c1C [GW493036] | 0 | 0 | 0 | 10 | 0 | 36 | 0 | 0 | 0 | 40 | 2 | 0 | 0 | 0 | 11 | 29 | 0 | 14 | 46 | 0 |
| Cn1ccc2ncnc(Oc3ccc(NC(=O)Nc4cccc(C(F)(F)F)c4)c(F)c3)c21 | 0 | 13 | 9 | 8 | 0 | 0 | 0 | 29 | 3 | 0 | 35 | 0 | 10 | 98 | 50 | 0 | 0 | 18 | 89 | 0 |
| CS(=O)(=O)c1cccc(CNc2nc(Nc3ccc4c(c3)[C@@H]3C[C@@H]4CNC3=O)ncc2C(F)(F)F)c1 | 0 | 8 | 24 | 67 | 44 | 0 | 39 | 80 | 75 | 89 | 94.5 | 5 | 5 | 98.6 | 93.8 | 90.3 | 9 | 0 | 97.6 | 15 |
| CCNCC(Cc1ccccc1)NC(=O)c1cc(Br)c(-c2ccnc3[nH]ccc23)s1.Cl.Cl (centres unmarked) [GSK1383280] | 0 | 12 | 72 | 69 | 0 | 0 | 0 | 0 | 89 | 57 | 55 | 21 | 97.5 | 34 | 6 | 64 | 35 | 0 | 94.3 | 17 |
| Cn1ccc2ncnc(Oc3ccc(NC(=O)Nc4cccc(C(F)(F)F)c4)c(Cl)c3)c21 | 0 | 0 | 6 | 0 | 0 | 0 | 0 | 25 | 0 | 6 | 30 | 30 | 0 | 85 | 17 | 4 | 32 | 16 | 19 | 12 |
| Cn1ccc2ncnc(Oc3ccc(NC(=O)Nc4cc(C(C)(C)C)on4)c(Cl)c3)c21 | 50 | 4 | 0 | 0 | 14 | 0 | 23 | 41 | 15 | 9 | 71 | 7 | 20 | 94.8 | 48 | 91.6 | 0 | 3 | 90 | 7 |
| COc1cc2c(Nc3ccc(NC(=O)c4ccccc4)cc3)ncnc2cc1OCCCN1CCOCC1 [GSK301329] | 0 | 0 | 0 | 0 | 0 | 0 | 86 | 86 | 0 | 5 | 99.9 | 0 | 4 | 65 | 50 | 17 | 0 | 0 | 18 | 0 |

Source: article PMC5540273 (PLoS ONE, 2017)
